Laboratory results from the supplement of paper PMC6555819.

Key:
Assay in all cases: PBM binding z-score (relative to random genomic background probes); higher = stronger binding; sequences stand for … in GC…GCGATTGACAGCGTAGAATGAAGG
[1] = system: FXR:RXRa (NR concentration 270 nM, RXRa partner concentration 90 nM)
How it was run: (§1)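 Binding buffer was PBS pH 7.4 with 2% milk, 0.02% Triton X-100, 1 mM DTT, 0.2 mg/mL BSA and 0.4 mg/ml salmon testes DNA. In it, ligand-free nuclear receptor dimers were incubated 1 h on custom Agilent 4×180K protein-binding microarrays carrying double-stranded probes. Antibodies against each partner (one per run) detected binding, and z-scores were calculated against random background probes after regression normalization of scanned fluorescence.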

[2] = system: LXRa:RXRa (NR concentration 270 nM, RXRa partner concentration 90 nM)
How it was run: as §1

[3] = system: LXRa homodimer (NR concentration 270 nM)
How it was run: as §1

[4] = system: LXRb:RXRa (NR concentration 270 nM, RXRa partner concentration 90 nM)
How it was run: as §1

[5] = system: LXRb homodimer (NR concentration 270 nM)
How it was run: as §1

[6] = system: PPARa:RXRa (NR concentration 270 nM, RXRa partner concentration 90 nM)
How it was run: as §1

[7] = system: PPARg:RXRa (NR concentration 180 nM, RXRa partner concentration 90 nM)
How it was run: as §1

[8] = system: PPARg:RXRa 270nM:90nM, anti-RXR (NR concentration 270 nM, RXRa partner concentration 90 nM)
How it was run: as §1

[9] = system: PPARg:RXRa 30nM:10nM, anti-RXR (NR concentration 30 nM, RXRa partner concentration 10 nM)
How it was run: as §1

[10] = system: PPARg:RXRa 90nM:30nM, anti-RXR (NR concentration 90 nM, RXRa partner concentration 30 nM)
How it was run: as §1

Sequence	PBM binding z-score [1]	PBM binding z-score [2]	PBM binding z-score [3]	PBM binding z-score [4]	PBM binding z-score [5]	PBM binding z-score [6]	PBM binding z-score [7]	PBM binding z-score [8]	PBM binding z-score [9]	PBM binding z-score [10]
ACTGGCAGGCCAAGGGTCACTCAAGATTAGTCCG	2.36	2.55	-0.0676	2.36	-0.732	3.88	5.21	5.21	3.1	5.1
TCTTATAGGTAAACAGGTGAAAGTCCGTAAGTTA	1.1	1.01	0.0286	0.875	0.307	2.34	2.7	3.52	4.06	3.86
CAGCCTAGGTCAGGTCCAGTATAGGAGGAACGTT	1.07	0.851	-0.352	0.578	-1.03	1.24	0.465	0.541	-0.0378	0.231
TCTATTAGTTGAAGCGCAACCGACGAGTCCGTTT	0.428	0.488	-0.0421	0.375	0.082	0.55	-0.192	1.85	3.58	2.67
ACTATTAGTTGACTTAGGGCAACCGGTACGACGC	0.0418	0.216	0.333	0.0684	0.939	0.187	0.638	0.108	0.302	0.142
CCGAGTAGGTTATGGAGCATTCAGGCAACGGTGA	0.0328	0.259	0.125	0.219	-0.185	1.01	1.36	2.08	0.32	1.46
CGAACTAGGTCAGACCAGGACAGTGAAGGATGAT	1.62	1.04	-0.304	0.246	-0.517	3.36	6.07	5.08	2.19	3.95
CCTTACGAGTCACGAGGTTATAGCACGACGAGCG	0.991	1.29	0.451	1.22	0.355	1.84	1.22	0.515	-0.27	0.183
CGAACTAGGTCAAGGACAGTTAATCTCCGCACGC	3.29	2.36	0.153	1.58	-0.0529	4.46	7.29	6.38	3.78	5.73
ATTACAGGGTCACTAGGCCAGAGTAGGTACGAAT	6.12	4.57	0.484	3.59	1.62	5.94	8.17	6.86	3.45	5.84
GCTTGTAGATCAAGGTTAGGAAAGACTAAGCTAA	-0.51	-0.347	-0.468	-0.37	-0.511	0.626	0.0578	0.548	-0.199	0.557
AGTCAAAGTTCAGGACGAGCTAACGTAAAGCACG	3.87	3.76	0.971	1.55	0.0911	3.08	4.04	4.89	2.01	4.19
CCTACTGGGCCATCAGGGCATTGATATCAACGTT	-0.583	-0.856	-0.715	-0.817	-0.886	0.0503	1.16	1.68	-0.00697	0.846
GCGACTGGGGCAAAGCAGGTTACCCTAAGGTTGG	0.366	0.0738	-0.555	0.116	-0.841	1.56	1.08	1.52	-0.381	0.659
ACGAGCAGGCCAAGGGTCACTCAAGATTAGTCCG	2.54	2.98	0.215	2.7	-0.627	4.15	5.95	6.33	3.74	5.66
CCTTACGTGTCACTGACAGGTTATAGCATTTGGA	0.791	1.07	0.634	1.18	0.446	1.29	0.601	0.469	0.356	0.704
GGAAAGAGGGCATTCGAGTTGATAGCATGGCGAT	1.74	2.82	0.148	1.13	0.213	1.92	0.905	1.19	0.366	0.958
CCCAGTAGGTTATGGGGCATTCAGGCAACGGTGA	0.192	0.622	-0.205	-0.0107	-0.618	2.63	5.2	5.47	4.14	5.66
AGAATGAGGTTAAGATCGGGGAAACAGAATACAT	2.13	4.69	-0.244	2.3	0.08	3.65	2.06	2.53	0.954	1.75
CCTAGCAGGCCAATCTGGATCACTCAAGGCTTGA	-0.3	-0.327	-0.53	-0.467	-0.696	-0.131	0.141	-0.529	-0.702	-0.514
CTCGAAAGGTCGTACTCAGGTGAGTATACCAAAC	5.55	4	0.513	3.59	0.9	4.59	2.86	3.85	1.33	2.46
CCTAGCAGCCCAGGGTCACTCAAGCATTTCGCTT	2.06	1.93	-0.213	2.17	-0.762	2.99	0.0606	0.885	-0.586	0.325
GCTCGGTGGACAAGGTCAGAGCTTTGTCCGTAGA	1.11	1.03	-0.446	0.887	-1.16	2.09	0.0962	1.14	-0.712	0.499
TTACCACGGTGAGCTGAGGTCGTTGATCCAACTC	0.647	0.233	-0.365	0.375	-1	0.798	-0.279	0.206	-0.397	-0.177
